This note sets out measurements from PubChem BioAssay (NCI).

Compounds without any hit were thinned out: in the full panel of roughly 83,000, 20% have a hit.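 In brief: 96-well plates, 48 h treatment, single concentration, percent growth endpoint.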 A number with no mark means an inactive call. Active and inactive are the calls of the source. The calls were made as follows: active = growth percent below 10; inactive = the rest.

Some test systems named below: NCI-H23 lung; NCI-H226 lung; NCI-H322M lung; HOP-62 NSCLC; NCI-H460 lung; HOP-92 NSCLC; NCI-H522 lung; A549/ATCC NSCLC; 786-0 renal; COLO 205 colon; DU-145 prostate; K-562 leukemia; MALME-3M melanoma; MDA-MB-231 breast; RXF 393 renal; SF-268 CNS; SF-295 CNS; SF-539 CNS; UACC-257 melanoma; M14 melanoma.
Experiment in all cases: NCI-60 one-dose screen, 48 h (100 = growth as untreated, 0 = no growth, -100 = all killed)
Conditions in all cases: 10 µM unless noted

On to `O=S1(=O)N(CCNc2nccc(-c3c(-c4cccc(O)c4)nc4sccn34)n2)CCN1Cc1ccccc1`, for which the growth is 84.1% in the test on NCI-H23 lung; 71.2% with NCI-H226 lung; 101% with NCI-H322M lung; 143% with HOP-62 NSCLC; 42% in the test with NCI-H460 lung; 119% in the test with HOP-92 NSCLC. In addition, the growth was 52.1% in the test with NCI-H522 lung; 65.2% in the test with A549/ATCC NSCLC; 78.3% with 786-0 renal; 46.4% in the test with COLO 205 colon; 74.1% in the test with DU-145 prostate; 46.1% with K-562 leukemia. Besides, the growth was 50.8% in the test with MALME-3M melanoma; 52.6% in the test with MDA-MB-231 breast; 68.6% with RXF 393 renal; 86% in the test with SF-268 CNS; 62.8% in the test with SF-295 CNS; 63.9% with SF-539 CNS. Besides, the growth is 37.2% in the test on UACC-257 melanoma and 28.4% in the test on M14 melanoma.
In the case of `Cc1cc2c(cc1C)N(C(=O)CCl)CCN2C(=O)CCl`, the growth in the test on NCI-H23 lung is -57.1% (active); with NCI-H226 lung, -19.3% (active); in the test on NCI-H322M lung it was 10.2%; with HOP-62 NSCLC, -46.7% (active); in the test on NCI-H460 lung, -54.7% (active); with HOP-92 NSCLC it was -72.5% (active). For the same compound, the growth in the test with NCI-H522 lung is -82.5% (active); in the test on A549/ATCC NSCLC, -29.4% (active); with 786-0 renal it was -24.8% (active); with COLO 205 colon, -41.7% (active); with DU-145 prostate, -97.8% (active); in the test with K-562 leukemia, 5.44% (active). For the same compound, the growth in the test with MALME-3M melanoma is -57.3% (active); in the test with MDA-MB-231 breast, -45.9% (active); with RXF 393 renal it was -47.1% (active); in the test on SF-268 CNS, -33.4% (active); with SF-295 CNS it was 11.8%; in the test on SF-539 CNS it was -85.6% (active). The growth is -67.2% (active) in the test with UACC-257 melanoma and -12.1% (active) in the test with M14 melanoma.
`CCN(CC)c1ccc(C2CC(c3cc(OC)c(OC)c(OC)c3)=NN2)cc1` (stereo not given): the growth was 32.3% in the test with NCI-H23 lung; 67.9% in the test with NCI-H226 lung; 41.5% in the test on NCI-H322M lung; 34.7% in the test with HOP-62 NSCLC; 2.68% (active) in the test with NCI-H460 lung; -13.6% (active) in the test with HOP-92 NSCLC. Further, the growth in the test with NCI-H522 lung was -9.2% (active); in the test on A549/ATCC NSCLC, 13.7%; in the test with 786-0 renal, 23.5%; with COLO 205 colon it was -25.7% (active); in the test on DU-145 prostate, -36.1% (active); in the test with K-562 leukemia, 5.52% (active). The growth in the test on MALME-3M melanoma is 108%; with MDA-MB-231 breast, 31.7%; with RXF 393 renal, -20.9% (active); in the test on SF-268 CNS, 28.1%; in the test on SF-295 CNS, 33.9%; with SF-539 CNS it was -43.1% (active). The growth with UACC-257 melanoma was 30.8%; in the test with M14 melanoma, 5.55% (active).
As for `CCCCNc1cc(C(=O)O)cc(S(N)(=O)=O)c1Oc1ccccc1`, the growth is 102% with NCI-H23 lung; 91% in the test with NCI-H226 lung; 101% in the test with NCI-H322M lung; 101% with HOP-62 NSCLC; 104% with NCI-H460 lung; 81% in the test with HOP-92 NSCLC. In addition, the growth in the test with NCI-H522 lung was 102%; with A549/ATCC NSCLC, 105%; in the test on 786-0 renal, 103%; in the test on COLO 205 colon, 98.6%; with DU-145 prostate, 110%; in the test on K-562 leukemia, 98.2%. For the same compound, the growth in the test on MALME-3M melanoma is 96.2%; in the test with MDA-MB-231 breast it was 122%; with RXF 393 renal, 91.1%; with SF-268 CNS it was 105%; in the test on SF-295 CNS it was 102%; in the test with SF-539 CNS, 105%. Also, the growth with UACC-257 melanoma was 105%; in the test on M14 melanoma it was 109%.
`COC(OC)C1(c2ccccc2)NC(=O)NC1=O` (stereo not given): the growth in the test on NCI-H23 lung is 112%; in the test on NCI-H226 lung it was 113%; in the test on NCI-H322M lung, 108%; in the test with HOP-62 NSCLC, 103%; in the test with NCI-H460 lung, 115%; with HOP-92 NSCLC, 104%. Also, the growth is 79.8% in the test with NCI-H522 lung; 95.9% in the test on A549/ATCC NSCLC; 108% with 786-0 renal; 119% in the test on COLO 205 colon; 120% in the test on DU-145 prostate; 112% in the test on K-562 leukemia. In addition, the growth is 112% with MALME-3M melanoma; 112% with MDA-MB-231 breast; 116% in the test on RXF 393 renal; 119% with SF-268 CNS; 121% in the test with SF-295 CNS; 114% in the test with SF-539 CNS. Further, the growth in the test on UACC-257 melanoma was 104%; in the test on M14 melanoma, 108%.
For the compound `CCOC(=O)c1noc2c1CCc1cn(Cc3cc(OC)cc(OC)c3)cc1-2`, the growth was 97.6% in the test on NCI-H23 lung; 101% in the test on NCI-H226 lung; 102% in the test with NCI-H322M lung; 95.6% in the test with HOP-62 NSCLC; 109% with NCI-H460 lung; 104% with HOP-92 NSCLC. Also, the growth is 46.5% in the test on NCI-H522 lung; 103% in the test on A549/ATCC NSCLC; 101% in the test on 786-0 renal; 115% in the test on COLO 205 colon; 104% with DU-145 prostate; 102% with K-562 leukemia. Further, the growth with MALME-3M melanoma is 107%; with MDA-MB-231 breast it was 117%; in the test on RXF 393 renal it was 113%; in the test on SF-268 CNS, 96.8%; in the test on SF-295 CNS it was 95.3%; in the test on SF-539 CNS, 98.8%. Further, the growth with UACC-257 melanoma and in the test with M14 melanoma was 101% each time.
Regarding `C#C[C@H](O)/C=C/CCCCCCC#C[C@H](O)CC[C@@H](O)C#CCCCCCC/C=C/[C@@H](O)C#C`, the growth with NCI-H23 lung was 51%; with NCI-H226 lung it was 116%; in the test on NCI-H322M lung, 96.3%; with HOP-62 NSCLC, 85.3%; with NCI-H460 lung, 97.4%; in the test on HOP-92 NSCLC, 11.9%. Besides, the growth in the test on NCI-H522 lung was -72.7% (active); in the test with A549/ATCC NSCLC, 91.1%; in the test with 786-0 renal, 64.6%; in the test on COLO 205 colon, 79.8%; with DU-145 prostate it was 95.7%; with K-562 leukemia it was 11.7%. Moreover, the growth in the test on MALME-3M melanoma was -32.9% (active); in the test on MDA-MB-231 breast, 63.1%; with RXF 393 renal, 104%; with SF-268 CNS, 85.1%; in the test on SF-295 CNS it was 87.4%; in the test on SF-539 CNS, 75.9%. In addition, the growth with UACC-257 melanoma was 101%; in the test on M14 melanoma, 93.1%.
As to `C[C@@H]1CC2C3C[C@H](F)C4=CC(=O)C=C[C@]4(C)[C@@]3(F)[C@@H](O)C[C@]2(C)[C@@]1(O)C(=O)CO` (stereo not given in full), the growth in the test on NCI-H23 lung is 105%; in the test on NCI-H226 lung, 70.5%; with NCI-H322M lung, 94.6%; with HOP-62 NSCLC, 101%; with NCI-H460 lung, 96.2%; in the test on HOP-92 NSCLC, 80%. The growth with NCI-H522 lung is 91.9%; in the test with A549/ATCC NSCLC, 68%; in the test on 786-0 renal, 109%; with COLO 205 colon, 99.3%; in the test on DU-145 prostate, 80.8%; with K-562 leukemia, 107%. The growth is 84.7% in the test on MALME-3M melanoma; 95.1% in the test on MDA-MB-231 breast; 120% with RXF 393 renal; 88.8% in the test with SF-268 CNS; 116% in the test with SF-295 CNS; 83.2% in the test with SF-539 CNS. The growth was 88.4% in the test with UACC-257 melanoma and 93.5% in the test on M14 melanoma.
